Data as given in PubChem BioAssay AID624139 (Broad Institute, 2012).
Among all 17,000 compounds or so, about 220 (1.3%) were called active.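 Rule for the calls: active = spot fluorescence over background significantly raised, with a chance value under 7% in all four replicate spots of the compound; inactive = the rest.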 For the sample, actives were picked, then their nearest neighbours and some compounds at random.

Molecular target: Nuclear factor NF-kappa-B p105 subunit (Homo sapiens) (UniProt P19838)
Assay: small molecules binding NF-kappa-B p105/p50 – biochemical, small molecule microarray, anti-His fluorescence, primary screen (AID 624139);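 note: probe protein is his-tagged human p50 processed subunit at 1 µg/ml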

Sequence of Nuclear factor NF-kappa-B p105 subunit (Homo sapiens) (P19838 1-433 limits assumed): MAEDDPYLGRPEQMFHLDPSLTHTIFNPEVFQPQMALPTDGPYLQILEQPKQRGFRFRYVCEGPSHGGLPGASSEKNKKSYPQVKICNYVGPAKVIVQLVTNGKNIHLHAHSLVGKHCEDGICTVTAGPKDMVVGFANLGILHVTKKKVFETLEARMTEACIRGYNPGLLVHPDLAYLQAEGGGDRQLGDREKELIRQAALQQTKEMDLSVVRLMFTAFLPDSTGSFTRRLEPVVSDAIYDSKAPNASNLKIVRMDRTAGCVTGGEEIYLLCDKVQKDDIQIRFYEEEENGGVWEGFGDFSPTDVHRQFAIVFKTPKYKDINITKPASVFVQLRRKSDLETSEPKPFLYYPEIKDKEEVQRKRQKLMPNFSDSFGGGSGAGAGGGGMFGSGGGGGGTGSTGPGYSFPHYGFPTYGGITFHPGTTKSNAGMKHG

Structure (SMILES)	outcome
Cc1ccc(S(=O)(=O)N(C)CC(=O)Nc2cccc(C(F)(F)F)c2)cc1	inactive
C[C@H](CO)N1C[C@H](C)[C@@H](CN(C)CC2CC2)Oc2ccc(NC(=O)Nc3ccccc3)cc2CC1=O	inactive
O=C(Cn1c(-c2ccccn2)nc2ccccc21)NCCN1CCOCC1	inactive
C[C@H](CO)N1C[C@H](C)[C@H](CN(C)Cc2ccncc2)Oc2ccc(NC(=O)Nc3ccc(F)cc3)cc2C1=O	inactive
C[C@@H]1CN([C@H](C)CO)C(=O)c2cc(NC(=O)Nc3ccc4c(c3)OCO4)ccc2O[C@@H]1CN(C)C(=O)Nc1ccc(F)cc1	inactive
COC(=O)c1c(NC(=O)c2cc(-c3ccccn3)nc3c(C)cc(C)cc23)sc(C)c1C	inactive
C[C@@H]1CN([C@@H](C)CO)C(=O)c2cc(NS(=O)(=O)c3cn(C)cn3)ccc2O[C@@H](C)CCCCO[C@H]1CN(C)S(=O)(=O)c1cn(C)cn1	inactive
C[C@@H]1CN([C@H](C)CO)C(=O)c2cc(NS(=O)(=O)c3cccs3)ccc2O[C@@H](C)CCCCO[C@@H]1CN(C)S(=O)(=O)c1cccs1	inactive
C[C@@H]1CCCCO[C@H](CN(C)Cc2ccncc2)[C@H](C)CN([C@H](C)CO)C(=O)c2cc(NC(=O)Nc3ccccc3)ccc2O1	inactive
COc1ccc(NC(=O)N(C)C[C@@H]2OCCCC[C@@H](C)Oc3ccc(N(C)C)cc3C(=O)N([C@H](C)CO)C[C@@H]2C)cc1	inactive
CCOC(=O)c1nnn(-c2nonc2-n2cccc2)c1CN1CCOCC1	inactive
C[C@H]1CCCCO[C@@H](CN(C)Cc2ccncc2)[C@@H](C)CN([C@@H](C)CO)C(=O)c2cc(NC(=O)Nc3ccc(F)cc3)ccc2O1	inactive
Cc1noc(C)c1NC(=O)Nc1ccc2c(c1)CC(=O)N([C@H](C)CO)C[C@H](C)[C@H](CN(C)C(=O)NC(C)C)O2	inactive
Cc1nc(SCC(=O)N2c3ccccc3Sc3ccccc32)nc2c1CCCC2	inactive
C[C@@H]1CCCCO[C@@H](CN(C)C(=O)Nc2ccccc2)[C@@H](C)CN([C@@H](C)CO)C(=O)c2cc(N(C)C)ccc2O1	inactive
C[C@@H]1CN([C@@H](C)CO)C(=O)c2cc(NC(=O)Nc3ccc4c(c3)OCO4)ccc2O[C@@H](C)CCCCO[C@@H]1CN(C)Cc1ccccc1	inactive
CC(=O)OC[C@H]1O[C@@H](Oc2c(-c3ccc(O)c(O)c3)oc3cc(O)cc(O)c3c2=O)[C@H](O)[C@@H](O)[C@@H]1O	inactive
Cc1noc(C)c1NC(=O)Nc1ccc2c(c1)C(=O)N([C@H](C)CO)C[C@H](C)[C@H](CN(C)C(=O)C1CCCCC1)OCCCC[C@@H](C)O2	inactive
C[C@H]1CN([C@@H](C)CO)C(=O)c2cc(NC(=O)NC3CCCCC3)ccc2O[C@@H]1CN(C)S(=O)(=O)c1cccs1	inactive
CC(C)NC(=O)Nc1ccc2c(c1)C(=O)N([C@H](C)CO)C[C@H](C)[C@H](CN(C)C(=O)CCC(F)(F)F)OCCCC[C@H](C)O2	inactive
O=C(CNS(=O)(=O)c1cccc(C(F)(F)F)c1)Nc1ccccc1F	inactive
C[C@H](CO)N1C[C@H](C)[C@H](CN(C)C(=O)CCC(F)(F)F)OCCCC[C@H](C)Oc2ccc(NS(C)(=O)=O)cc2C1=O	inactive

Structure (SMILES)	outcome
C[C@@H]1CN([C@@H](C)CO)C(=O)Cc2cc(NC(=O)NC3CCCCC3)ccc2O[C@H]1CN(C)C(=O)Nc1ccc(C(F)(F)F)cc1	inactive
CC(C)NC(=O)Nc1ccc2c(c1)C(=O)N([C@@H](C)CO)C[C@@H](C)[C@H](CN(C)C(=O)Cc1ccccc1)OCCCC[C@H](C)O2	inactive
C[C@H]1CCCCO[C@H](CN(C)C(=O)CCC(F)(F)F)[C@@H](C)CN([C@@H](C)CO)C(=O)c2cc(NC(=O)Cc3ccccc3)ccc2O1	inactive
C[C@@H]1CN([C@@H](C)CO)C(=O)Cc2cc(NC(=O)CCC(F)(F)F)ccc2O[C@@H]1CN(C)C(=O)Nc1cccc2ccccc12	inactive
C[C@H](CO)N1C[C@H](C)[C@H](CN(C)Cc2ccc(C(F)(F)F)cc2)Oc2ccc(NS(C)(=O)=O)cc2C1=O	inactive
COc1ccccc1NC(=O)c1ccc(OCC(=O)O)cc1	inactive
C[C@H](CO)N1C[C@H](C)[C@H](CN(C)S(=O)(=O)c2cn(C)cn2)OCCCC[C@H](C)Oc2ccc(N(C)C)cc2C1=O	inactive
O=C(Nc1cccc(OCC(=O)N2CCOCC2)c1)C1CCCCC1	inactive
CCOc1ccc(-c2cn(S(=O)(=O)c3cccc4nsnc34)nc2N)cc1	inactive
C[C@H]1CN([C@@H](C)CO)C(=O)CCCn2nncc2CO[C@@H]1CN(C)Cc1ccc(Oc2ccccc2)cc1	inactive
COc1ccc([Si](C)(C)[C@@H]2[C@@H](CCO)O[C@]3(C(=O)N(Cc4ccccc4)c4ccc(N5CCC5=O)cc43)[C@H]2C)cc1	inactive
C[C@H]1CN([C@@H](C)CO)C(=O)c2cc(NC(=O)C3CC3)ccc2O[C@@H]1CN(C)S(=O)(=O)c1cn(C)cn1	inactive
CC(C)NC(=O)Nc1ccc2c(c1)C(=O)N([C@@H](C)CO)C[C@H](C)[C@@H](CN(C)Cc1ccc(C(=O)O)cc1)OCCCC[C@H](C)O2	inactive
C[C@@H]1CCCCO[C@H](CN(C)C(=O)CCC(F)(F)F)[C@@H](C)CN([C@@H](C)CO)C(=O)c2cc(NC(=O)c3ccncc3)ccc2O1	active
C[C@@H]1CCCCO[C@H](CN(C)C(=O)Nc2cccc3ccccc23)[C@@H](C)CN([C@H](C)CO)C(=O)c2cc(NS(=O)(=O)c3cccs3)ccc2O1	inactive
C[C@H](CO)N1C[C@H](C)[C@@H](CN(C)C(=O)Nc2cccc3ccccc23)OCCCC[C@H](C)Oc2ccc(N(C)C)cc2C1=O	active
CC(C)NC(=O)N(C)C[C@H]1OCCCC[C@H](C)Oc2ccc(NC(=O)CCC(F)(F)F)cc2C(=O)N([C@@H](C)CO)C[C@@H]1C	inactive
C[C@H](CO)N1C[C@H](C)[C@@H](CN(C)Cc2ccncc2)Oc2ccc(NC(=O)Nc3ccccc3)cc2C1=O	inactive
C[C@@H]1CCCCO[C@@H](CN(C)C(=O)c2ccccc2)[C@H](C)CN([C@@H](C)CO)C(=O)c2cc(NS(C)(=O)=O)ccc2O1	inactive
C[C@H](CO)N1C[C@H](C)[C@@H](CN(C)S(=O)(=O)c2cn(C)cn2)Oc2ccc(NS(=O)(=O)c3cn(C)cn3)cc2C1=O	inactive
COc1ccc(C#Cc2ccc3c(c2)[C@]2(C(=O)N3)[C@H](C(=O)N3CCc4cc(OC)c(OC)cc4C3)[C@H]3C(=O)O[C@H](c4ccccc4)[C@H](c4ccccc4)N3[C@@H]2c2ccc(O)cc2)cc1	active
